# Source: PubChem BioAssay (Tox21)
# Results filed as inconclusive are left out. Where a call stands in place of a potency, no number is given. A number with no mark means an inactive call. The source made the active and inactive calls. Unless noted, calls follow the shape of the dose curve; as a rule, active = well fitted curve in the direction sought with a large enough effect in the repeat runs; inconclusive = weak or mixed curves; inactive = no such curve, though single readings can be large; an effect the other way counts as inactive or inconclusive.
# Tests used:
# [1] = qHTS assay to identify small molecule antagonists of the vitamin D receptor (VDR) signaling pathway - cell viability counter screen (AID 743225); also: nearly all actives have a fitted effect of over 50% in size
# Procedure, shortened: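 Cytotoxicity toward the VDR-bla HEK 293T line was scored by ATP-based CellTiter-Glo luminescence, read in the wells already used for the beta-lactamase readout after 16 h compound treatment under 3 nM 1-alpha,25-dihydroxyvitamin D3 stimulation.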
# [2] = qHTS assay to identify small molecule agonists of the NFkB signaling pathway - cell viability counter screen (AID 1159515; calls by dose curve; also: nearly all actives have a fitted effect of over 55% in size; also: potency is read from the fitted curve at half-maximal effect)
# Procedure, shortened: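 Multiplexed viability readout: after the 5 hr compound exposure and 1.5 hr FRET substrate step, CellTiter-Glo reagent went into the same NFkB-bla ME-180 wells; ATP luminescence was measured after 30 min at room temperature.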
# [3] = qHTS assay to identify small molecule agonists of the endoplasmic reticulum stress response signaling pathway (AID 1159516; active = well fitted activation curve with a large enough effect in the signal ratio in the repeat runs, not every such curve was filed as active; the % refers to the signal ratio)
# Procedure, shortened: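 Tox21 10K library screened in quantitative HTS format on ESRE-bla HeLa cells, a beta-lactamase reporter under ER stress response element control; 5 hr treatment, FRET read.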
# [4] = qHTS assay to identify small molecule agonists of the endoplasmic reticulum stress response signaling pathway - cell viability counter screen (AID 1159517; calls by dose curve; also: nearly all actives have a fitted effect of over 50% in size; also: potency is read from the fitted curve at half-maximal effect)
# Procedure, shortened: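 Cells, HeLa ESRE-bla; density, 1,500/well; dosing, 5 hr at 37 C, 5% CO2; readout, CellTiter-Glo luminescence after 30 min RT.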
# [5] = qHTS assay to identify small molecule antagonists of the retinoid-related orphan receptor gamma (ROR-gamma) signaling pathway - cell viability counter screen (AID 1159520); also: nearly all actives have a fitted effect of over 50% in size; also: potency is read from the fitted curve at half-maximal effect
# Procedure, shortened: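 Cytotoxicity was read from cellular ATP (CellTiter-Glo luminescence) after 16 hr at 37 C with 1 uM doxycycline induction. The inducer was added 2 hr after compound transfer to Tet-on ROR gamma CHO cells.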
# [6] = molecular target: Nuclear receptor ROR-gamma (Homo sapiens) (UniProt P51449); assay: qHTS assay to identify small molecule antagonists of the retinoid-related orphan receptor gamma (ROR-gamma) signaling pathway (AID 1159521; also: nearly all actives have a fitted effect of over 50% in size; also: potency is read from the fitted curve at half-maximal effect;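 as to activity change, negative = inhibition: CHO cells with doxycycline inducible ROR-gamma driving an RORE luciferase reporter; top concentration of the series differs between compounds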)
# Procedure, shortened: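 Readout: ONE-Glo luciferase luminescence, 30 min at room temperature. System: Tet-on RORγ CHO, RORE-LUC. Sequence: compound 2 h, doxycycline 1 uM final, 16 h at 37 C.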
# [7] = qHTS assay to identify small molecule agonists of the AP-1 signaling pathway (AID 1159526; calls by dose curve)
# [8] = qHTS assay to identify small molecule agonists of the vitamin D receptor (VDR) signaling pathway - cell viability counter screen (AID 743224); also: nearly all actives have a fitted effect of over 50% in size; also: potency is read from the fitted curve at half-maximal effect
# Procedure, shortened: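 Viability is measured in the same wells as the VDR-bla reporter assay: after 16 h compound treatment and 2 h substrate loading, CellTiter-Glo is added and luminescence read 30 min later.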
# [9] = molecular target: Retinoic acid receptor RXR-alpha (Homo sapiens) (UniProt P19793); assay: qHTS assay to identify small molecule agonists of the RXR signaling pathway (AID 1159527; calls by dose curve; also: nearly all actives have a fitted effect of over 35% in size)
# Retinoic acid receptor RXR-alpha (Homo sapiens), sequence (P19793 whole entry, looked up): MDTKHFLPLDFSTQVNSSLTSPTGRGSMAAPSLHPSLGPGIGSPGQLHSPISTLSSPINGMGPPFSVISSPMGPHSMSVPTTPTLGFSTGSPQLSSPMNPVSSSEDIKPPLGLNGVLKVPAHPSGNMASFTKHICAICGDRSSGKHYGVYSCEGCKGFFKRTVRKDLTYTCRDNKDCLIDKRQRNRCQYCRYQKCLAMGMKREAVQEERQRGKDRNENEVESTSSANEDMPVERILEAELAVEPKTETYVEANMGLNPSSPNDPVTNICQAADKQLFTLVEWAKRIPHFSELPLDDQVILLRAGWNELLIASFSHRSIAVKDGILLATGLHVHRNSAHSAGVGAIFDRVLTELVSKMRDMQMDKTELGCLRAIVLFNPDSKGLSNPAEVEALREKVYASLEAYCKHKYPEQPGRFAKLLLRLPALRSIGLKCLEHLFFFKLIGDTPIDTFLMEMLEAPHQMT
# Procedure, shortened: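 Reporter activation is measured as beta-lactamase activity via FRET substrate cleavage (emission 460/530 nm) in HEK 293T cells expressing an RXR-alpha-driven bla construct, following 16 hr compound exposure at 37 C.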
# [10] = qHTS assay to identify small molecule agonists of the AP-1 signaling pathway - cell viability counter screen (AID 1159525; calls by dose curve; also: nearly all actives have a fitted effect of over 55% in size)
# Procedure, shortened: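 Luminescent ATP readout (Cell Titer Glo, 30 min RT), normalised to DMSO and tetra n-octyl ammonium bromide controls. Cells were ME-180 AP-1-bla in 0.5% dialyzed FBS Opti-MEM, with a 5 h, 37 °C compound exposure.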
Structure (SMILES),Potency [1],Potency [2],Potency [3],Potency [4],Potency [5],Potency [6],Potency [7],Potency [8],Potency [9],Potency [10],"activity, negative = cytotoxicity [5]","activity change, negative = inhibition [6]",activation [7],activation [9]
CN(C)c1ccc(C(c2ccccc2)c2ccc(N(C)C)cc2)cc1,inactive,inactive,inactive,inactive,inactive,27.3 µM (active),inactive,–,–,–,–,–,–,–
CN(Cc1ccc(C(C)(C)C)cc1)Cc1cccc2ccccc12,–,21.3 µM (active),inactive,inactive,inactive,inactive,–,–,–,–,–,–,–,–
COc1ccc(C(=O)N2CCN(CC(=O)N3CCOCC3)CC2)cc1,inactive,inactive,inactive,inactive,inactive,inactive,inactive,–,–,–,–,–,–,–
CCN(CC)CCOC(=O)C(c1ccccc1)C1CCCCC1 (configuration not stated),inactive,inactive,inactive,inactive,inactive,inactive,–,inactive,–,–,–,–,–,–
CCCCCCCCCCCCN1CCCCCC1=O,–,54.9 µM (active),inactive,inactive,inactive,inactive,–,30.9 µM (active),–,–,–,–,–,–
O=C(O)C1(C(=O)O)CCC1.[NH2-].[NH2-].[Pt+2],inactive,inactive,inactive,inactive,inactive,inactive,inactive,inactive,inactive,–,–,–,–,–
O[C@@H](COc1cccc2ncccc12)CN1CCN(C2c3ccccc3[C@@H]3[C@H](c4ccccc42)C3(F)F)CC1 (some centres not stated),–,inactive,inactive,inactive,inactive,inactive,inactive,–,–,–,–,–,–,–
CCCOC(C(=O)OC1CCN(C)CC1)(c1ccccc1)c1ccccc1,inactive,inactive,inactive,inactive,inactive,13.3 µM (active),–,inactive,–,inactive,–,–,–,–
CCCCCCCCCCCCCCCCOS(=O)(=O)O,–,inactive,inactive,inactive,inactive,inactive,–,–,–,–,–,–,–,–
CCCCCCOC(=O)NC(=N)c1ccc(NCc2nc3cc(C(=O)N(CCC(=O)OCC)c4ccccn4)ccc3n2C)cc1,–,19 µM (active),inactive,21.3 µM (active),inactive,11.9 µM (active),–,29.8 µM (active),–,–,–,–,–,–
Cc1[nH]c(C)c(Cl)c(=O)c1Cl,inactive,inactive,inactive,inactive,–,–,–,inactive,–,–,3.57% [at 19 µM],-2.21% [at 19 µM],-0.748% [at 15.8 µM],5.66% [at 15.8 µM]
CN1CCC(=C2c3ccccc3Sc3ccccc32)CC1,inactive,inactive,inactive,inactive,inactive,29.8 µM (active),–,–,–,inactive,–,–,–,–
CCCCCCCC#N,inactive,inactive,inactive,inactive,inactive,inactive,–,–,–,inactive,–,–,–,–
CN1CCN(C(c2ccccc2)c2ccccc2)CC1,inactive,inactive,inactive,inactive,inactive,inactive,–,inactive,inactive,–,–,–,–,–
CCOC(=O)C(O)c1ccccc1 (configuration not stated),inactive,inactive,inactive,inactive,inactive,inactive,inactive,inactive,inactive,–,–,–,–,–
O=C1CCCCCCCCCCCC(=O)OCCO1,–,inactive,inactive,inactive,inactive,inactive,–,inactive,–,inactive,–,–,–,–
CCCCC,–,inactive,inactive,inactive,inactive,inactive,inactive,–,inactive,–,–,–,–,–
O=C1OC(=O)C2C3C=CC(C3)C12 (configuration not stated),inactive,inactive,inactive,inactive,inactive,inactive,inactive,inactive,inactive,–,–,–,–,–
CCN(CC)c1ccc2c(-c3ccccc3C(=O)O)c3ccc(=[N+](CC)CC)cc-3oc2c1,inactive,inactive,inactive,inactive,19.3 µM (active),inactive,–,–,–,inactive,–,–,–,–
Nc1ccc(S(=O)(=O)Nc2ccccc2)cc1,inactive,inactive,inactive,inactive,inactive,inactive,inactive,inactive,inactive,–,–,–,–,–
Cc1cccc(Nc2ccccc2)c1,inactive,inactive,inactive,inactive,inactive,inactive,–,inactive,–,–,–,–,–,–
Cc1cccc(C)c1OCC(=O)N[C@@H](Cc1ccccc1)[C@@H](O)C[C@H](Cc1ccccc1)NC(=O)[C@H](C(C)C)N1CCCNC1=O,inactive,19 µM (active),inactive,inactive,inactive,29.8 µM (active),inactive,inactive,–,–,–,–,–,–
Cc1ccccc1S(=O)(=O)O,inactive,inactive,inactive,inactive,inactive,inactive,inactive,inactive,inactive,–,–,–,–,–
CCC(Cl)CCC(Cl)C(Cl)CC(Cl)C(Cl)C(Cl)CCl (configuration not stated),inactive,inactive,inactive,inactive,inactive,inactive,–,–,inactive,–,–,–,–,–
C1CCCNCCC1,inactive,inactive,inactive,inactive,inactive,inactive,inactive,–,inactive,–,–,–,–,–
CCCCC(CC)CN1C(=O)C2C3C=CC(C3)C2C1=O (configuration not stated),–,inactive,inactive,inactive,inactive,inactive,–,–,–,–,–,–,–,–
CC(C)=CCC/C(C)=C/CC/C(C)=C/CO,inactive,inactive,inactive,inactive,inactive,inactive,–,49 µM (active),–,–,–,–,–,–
Cc1oc2c(NC(=O)c3c(Cl)cccc3Cl)cccc2c1C(C)(C)O,–,inactive,inactive,inactive,inactive,27.3 µM (active),inactive,–,–,–,–,–,–,–
C=C1C(=C/C=C2\CCC[C@]3(C)[C@@H]([C@H](C)/C=C/[C@@H](O)C4CC4)CC[C@@H]23)C[C@@H](O)C[C@@H]1O,–,inactive,inactive,inactive,inactive,13.3 µM (active),–,inactive,–,–,–,–,–,–
Cc1cc(N)c2cc(NC(=O)Nc3ccc4nc(C)cc(N)c4c3)ccc2n1,–,inactive,inactive,inactive,inactive,–,–,–,–,–,–,–,–,–
